Assay results taken from PubChem BioAssay (NCATS).
Inconclusive results are not listed. Active and inactive are the calls of the source. The call rests on the fitted dose curve; in most records, active means well fitted curve in the direction sought with a large enough effect; inconclusive means small, poorly fitted or top-dose-only effect, or another doubt; inactive means no such curve, though single readings can be large; an effect the other way counts as inactive or inconclusive.

Test: qHTS of pediatric cancer cell lines to identify multiple opportunities for drug repurposing: Confirmatory screen for TC32 cells (AID 1347118);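 further: cells exposed to compound for 48 h before the read; nearly all actives have a fitted effect of over 65% in size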; on activity change, negative = cytotoxicity: on the % scale 0 is the no-effect control and ±100 the full control effect
Conditions: TC32 Ewing sarcoma cells viability qHTS; series mostly up to 45.9 µM; activity change, negative = cytotoxicity: at the top concentration
Summary of the method: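 Luminescent CellTiter-Glo read-out of metabolically active TC32 cells after 48 h compound exposure. Primary: MIPE 11-point, 0.78 nM–46 µM; NPC 8-point, 0.59 nM–46 µM. Confirmatory: 11-point dilutions.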
Potency means the concentration at half of the fitted maximal effect.

| SMILES | Potency | activity change, negative = cytotoxicity |
| --- | --- | --- |
| CCOc1ccn(-c2ccc(F)cc2)c(=O)c1C(=O)Nc1ccc(Oc2ccnc(N)c2Cl)c(F)c1 | 7.37 µM (active) |  |
| CC(C=CC1=C(C)CCCC1(C)C)=CC=CC(C)=CC(=O)O | 16.5 µM (active) |  |
| C#Cc1cccc(Nc2ncnc3cc(OCCOC)c(OCCOC)cc23)c1 | 14.7 µM (active) |  |
| COc1cccc2cc(-c3nc(C4CCC(C(=O)O)CC4)n4ncnc(N)c34)[nH]c12 (stereo unspecified) |  | -67.2% (inactive) |
| CNCc1ccc(-c2[nH]c3cc(F)cc4c3c2CCNC4=O)cc1 | 5.85 µM (active) |  |

Test: qHTS of pediatric cancer cell lines to identify multiple opportunities for drug repurposing: Confirmatory screen for MG 63 (6-TG R) cells (AID 1347119); further: nearly all actives have a fitted effect of over 55% in size;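 on activity change, negative = cytotoxicity: plate controls were DMSO neutral control for no effect and bortezomib for full effect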
Conditions: MG-63 (6-TG resistant) osteosarcoma viability; series mostly up to 45.9 µM; activity change, negative = cytotoxicity: at the top concentration
Summary of the method: (§1)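 Cells (500-1,000/well) rested 5 h, then received compounds for 48 h; metabolically active cells were measured by CellTiter-Glo luminescence. Final concentrations spanned up to 46 µM (MIPE, 11-point) or 0.59 nM-46 µM (NPC, 8-point) in primary screens, 11-point in follow-ups.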

| SMILES | activity change, negative = cytotoxicity | Potency |
| --- | --- | --- |
| NC(N)=NC(=O)c1nc(Cl)c(N)nc1N | 17.8% (inactive) |  |
| COc1ccc(-c2oc3cc(OC)ccc3c2C(=O)c2ccc(C#N)cc2)cc1 | -18.2% (inactive) |  |
| CCC(C)(C)C(=O)O[C@H]1C[C@@H](C)C=C2C=C[C@H](C)[C@H](CC[C@@H]3C[C@@H](O)CC(=O)O3)[C@H]21 |  | 2.93 µM (active) |
| O=C(c1cc(Cc2n[nH]c(=O)c3ccccc23)ccc1F)N1CCN(C(=O)C2CC2)CC1 | -7.25% (inactive) |  |
| CCC(C)n1ncn(-c2ccc(N3CCN(c4ccc(OC[C@H]5CO[C@](Cn6cncn6)(c6ccc(Cl)cc6Cl)O5)cc4)CC3)cc2)c1=O (stereo partly specified) | -7.95% (inactive) |  |
| CN1CCN(CCCN2c3ccccc3Sc3ccc(C(F)(F)F)cc32)CC1 |  | 23.3 µM (active) |
| COc1cc(Nc2ncc3c(n2)-c2ccc(Cl)cc2C(c2c(F)cccc2OC)=NC3)ccc1C(=O)O |  | 0.233 µM (active) |
| C[C@]1(c2nc3c(C(N)=O)cccc3[nH]2)CCCN1 | -11.1% (inactive) |  |
| COc1ccc(-c2ccc3c(N4CCOC[C@H]4C)nc(N4CCOC[C@H]4C)nc3n2)cc1CO |  | 0.0928 µM (active) |
| CS(=O)(=O)c1ccc(C(=O)Nc2ccc(Cl)c(-c3ccccn3)c2)c(Cl)c1 | -14.7% (inactive) |  |
| Cc1c(CN2CCN(C(=O)C(C)C)CC2)sc2c(N3CCOCC3)nc(-c3cnc(N)nc3)nc12 |  | 0.369 µM (active) |
| CN(C)c1ccc(C2Nc3ccc4ccccc4c3C3=C2C(=O)CC(C)(C)C3)cc1Br (stereo unspecified) |  | 7.59 µM (active) |
| NCCCC(N)(C(=O)O)C(F)F (stereo unspecified) | -1.61% (inactive) |  |
| COCC(=O)NCC=Cc1ccc2ncnc(Nc3ccc(Oc4ccc(C)nc4)c(C)c3)c2c1 |  | 38 µM (active) |
| NC(=O)c1ccc(I)c([N+](=O)[O-])c1 | -20.4% [at 95.5 µM] (inactive) |  |
| CCOc1cc(N2CCC(O)CC2)ccc1Nc1ncc2c(n1)N(C)c1ccccc1C(=O)N2C |  | 4.14 µM (active) |
| Oc1cccc(-c2nc(N3CCOCC3)c3oc4ncccc4c3n2)c1 |  | 0.135 µM (active) |
| Nc1nc2ccc(OC(F)(F)F)cc2s1 |  | 18.5 µM (active) |
| Nc1nc2c(ncn2COCCO)c(=O)[nH]1 | -27% (inactive) |  |
| OC(CN1CCC(Cc2ccc(F)cc2)CC1)c1ccc(Cl)cc1 (stereo unspecified) | -7.65% (inactive) |  |
| CCOc1ccn(-c2ccc(F)cc2)c(=O)c1C(=O)Nc1ccc(Oc2ccnc(N)c2Cl)c(F)c1 |  | 10.4 µM (active) |
| O=NN(CCCl)C(=O)NCCCl |  | 20.8 µM (active) |
| C#Cc1cccc(Nc2ncnc3cc(OCCOC)c(OCCOC)cc23)c1 |  | 16.5 µM (active) |

Test: qHTS of pediatric cancer cell lines to identify multiple opportunities for drug repurposing: Confirmatory screen for control Hh wild type fibroblast cells (AID 1347121); further: nearly all actives have a fitted effect of over 70% in size;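 on activity, negative = cytotoxic: plate controls were DMSO for no effect and bortezomib for full effect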
Conditions: viability qHTS; series mostly up to 45.9 µM; activity, negative = cytotoxic: at the top concentration
Summary of the method: as §1

| SMILES | activity, negative = cytotoxic | Potency |
| --- | --- | --- |
| NC(N)=NC(=O)c1nc(Cl)c(N)nc1N | 12% (inactive) |  |
| COc1ccc(-c2oc3cc(OC)ccc3c2C(=O)c2ccc(C#N)cc2)cc1 | 9.94% (inactive) |  |
| Cc1oncc1C(=O)Nc1ccc(C(F)(F)F)cc1 | -5.83% (inactive) |  |
| O=C(c1cc(Cc2n[nH]c(=O)c3ccccc23)ccc1F)N1CCN(C(=O)C2CC2)CC1 | 7.88% (inactive) |  |
| Cn1cnc([N+](=O)[O-])c1Sc1ncnc2nc[nH]c12 | -2.54% [at 95.5 µM] (inactive) |  |
| CCC(C)n1ncn(-c2ccc(N3CCN(c4ccc(OC[C@H]5CO[C@](Cn6cncn6)(c6ccc(Cl)cc6Cl)O5)cc4)CC3)cc2)c1=O (stereo partly specified) | 0.715% (inactive) |  |
| O=C(NOC[C@H](O)CO)c1ccc(F)c(F)c1Nc1ccc(I)cc1F | 2.3% (inactive) |  |
| OC[C@H](Cc1ccccc1)Nc1nc(Oc2ccc3c(c2)CCC3)nc2c1ncn2Cc1ccc(-c2ccccc2)cc1 | -2.34% (inactive) |  |
| COc1cc(Nc2ncc3c(n2)-c2ccc(Cl)cc2C(c2c(F)cccc2OC)=NC3)ccc1C(=O)O | -12.1% (inactive) |  |
| C[C@]1(c2nc3c(C(N)=O)cccc3[nH]2)CCCN1 | 8.07% (inactive) |  |
| CO[C@@H]1[C@H](N(C)C(=O)c2ccccc2)C[C@H]2O[C@]1(C)n1c3ccccc3c3c4c(c5c6ccccc6n2c5c31)C(=O)NC4 | 13.7% (inactive) |  |
| CCN(CC)CCCC(C)Nc1ccnc2cc(Cl)ccc12 (stereo unspecified) | 6.55% (inactive) |  |
| CS(=O)(=O)c1ccc(C(=O)Nc2ccc(Cl)c(-c3ccccn3)c2)c(Cl)c1 | 9.42% (inactive) |  |
| Cc1cn[nH]c1 | 0.978% (inactive) |  |
| Cc1c(C)c2c(c(C)c1O)CCC(C)(COc1ccc(CC3SC(=O)NC3=O)cc1)O2 (stereo unspecified) | 10.5% (inactive) |  |
| CN(C)c1ccc(C2Nc3ccc4ccccc4c3C3=C2C(=O)CC(C)(C)C3)cc1Br (stereo unspecified) | -4.86% [at 95.5 µM] (inactive) |  |
| Cn1cnc2c(F)c(Nc3ccc(Br)cc3Cl)c(C(=O)NOCCO)cc21 | -7.36% (inactive) |  |

| SMILES | activity, negative = cytotoxic | Potency |
| --- | --- | --- |
| NCCCC(N)(C(=O)O)C(F)F (stereo unspecified) | 12.1% (inactive) |  |
| COCC(=O)NCC=Cc1ccc2ncnc(Nc3ccc(Oc4ccc(C)nc4)c(C)c3)c2c1 |  | 42.7 µM (active) |
| CCCS(=O)(=O)Nc1ccc(F)c(C(=O)c2c[nH]c3ncc(-c4ccc(Cl)cc4)cc23)c1F | -12.1% (inactive) |  |
| NC(=O)c1ccc(I)c([N+](=O)[O-])c1 | -1.41% [at 95.5 µM] (inactive) |  |
| CCOc1cc(N2CCC(O)CC2)ccc1Nc1ncc2c(n1)N(C)c1ccccc1C(=O)N2C | -16.6% (inactive) |  |
| COc1cc2nccc(Oc3ccc(NC(=O)NC4CC4)c(Cl)c3)c2cc1C(N)=O | -10.3% (inactive) |  |
| Nc1nc2[nH]cc(CCc3ccc(C(=O)N[C@@H](CCC(=O)O)C(=O)O)cc3)c2c(=O)[nH]1 | 13.1% (inactive) |  |
| Nc1nc2ccc(OC(F)(F)F)cc2s1 | -17.2% (inactive) |  |
| Nc1nc2c(ncn2COCCO)c(=O)[nH]1 | 3.7% (inactive) |  |
| OC(CN1CCC(Cc2ccc(F)cc2)CC1)c1ccc(Cl)cc1 (stereo unspecified) | 1.73% (inactive) |  |
| CCOc1ccn(-c2ccc(F)cc2)c(=O)c1C(=O)Nc1ccc(Oc2ccnc(N)c2Cl)c(F)c1 | 0.44% (inactive) |  |
| O=NN(CCCl)C(=O)NCCCl | 8.65% (inactive) |  |
| CC(C=CC1=C(C)CCCC1(C)C)=CC=CC(C)=CC(=O)O | 2.32% (inactive) |  |
| C#Cc1cccc(Nc2ncnc3cc(OCCOC)c(OCCOC)cc23)c1 | -13.6% (inactive) |  |
| COc1cccc2cc(-c3nc(C4CCC(C(=O)O)CC4)n4ncnc(N)c34)[nH]c12 (stereo unspecified) | -35.1% (inactive) |  |
| CNCc1ccc(-c2[nH]c3cc(F)cc4c3c2CCNC4=O)cc1 | -2.78% (inactive) |  |
